SMILES strings stand for the structures. This is part of a sample that, as a whole, favours compounds with a hit. Of some 83,000 tested, about 20% had one in any assay.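 48-hour exposure, single concentration, 96-well plates; percent growth endpoint where 0 means no net growth. Active: below 10.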 Values without a mark were called inactive. Calls of active or inactive are those of the source.

Holding throughout (assay): NCI-60 one-dose screen, 48 h (100 = growth as untreated, 0 = no growth, -100 = all killed)
What all share (settings): 10 µM unless noted

In assay [1] the test system is HCT-15 colon.
Assay [2] concerns HT29 colon.
Assay [3] deals with SNB-75 CNS.
Assay [4] concerns SNB-19 CNS.
Assay [5] has as its system U251 CNS.
The subject of assay [6] is PC-3 prostate.
In assay [7] the test system is SK-MEL-5 melanoma.
The subject of assay [8] is UACC-62 melanoma.
The subject of assay [9] is LOX IMVI melanoma.
The test system of assay [10] is SK-MEL-28 melanoma.
The test system of assay [11] is EKVX NSCLC.
The subject of assay [12] is SN12C renal.
For assay [13], the system named is UO-31 renal.
Assay [14] has as its system TK-10 renal.
In assay [15] the test system is ACHN renal.
Assay [16] has as its system CAKI-1 renal.
Assay [17] relates to A498 renal.
Assay [18] deals with CCRF-CEM leukemia.
In assay [19] the test system is MOLT-4 leukemia.

Take `COc1cc2nccc(Oc3ccc(NC(=O)C4(C(=O)Nc5ccc(F)cc5)CC4)cc3)c2cc1OC`: the growth in [1] was 5.75% (active); in [2], -19.1% (active); in [3] it was -18.9% (active); in assay [4] it was 29.9%; in assay [5], 25.1%; in assay [6], 20.8%. For the same compound, the growth in assay [7] was 3.39% (active); in [8], -12.2% (active); in assay [9] it was -71.2% (active); in [10], 1.37% (active); in assay [11] it was 23.4%; in assay [12], 9.57% (active). For the same compound, the growth in assay [13] was -19.2% (active); in [14] it was 15.1%; in [15], 4.85% (active); in assay [16], -14.9% (active); in assay [17] it was -44.2% (active); in assay [18], 19.1%. For the same compound, in [19], the growth was 11.6%.

In the case of `CCN(CC)CCOc1ccc(/C(=C(\C)c2ccc(Cl)cc2)c2ccc(Cl)cc2)cc1`, the growth in assay [1] was 21.7%; in assay [2], 8.96% (active); in assay [3], 116%; in assay [4], 79.3%; in [5] it was 54%; in [6], 70.7%. Moreover, the growth is 38% in assay [7]; 88.4% in [8]; 35.4% in assay [9]; 75.6% in assay [10]; 88.6% in assay [11]; 76.5% in assay [12]. The growth in [13] was 64.8%; in [14], 87.6%; in assay [15], 94.5%; in assay [16], 83.4%; in assay [17], 79.6%; in [18] it was 43.1%. Moreover, the growth in [19] was 50.7%.

On to `Cc1cccc(Cl)c1NC(=O)c1cnc(Nc2cc(N3CCOCC3)cc(N3CCOCC3)c2)s1`, for which the growth in assay [1] was 22.2%; in assay [2], -10.2% (active); in assay [3], -43.3% (active); in assay [4] it was 47.4%; in assay [5], 54.6%; in assay [6], 45.7%. In addition, the growth in assay [7] is 65.1%; in assay [8], 41.6%; in [9] it was -71.8% (active); in assay [10], 63.6%; in assay [11], 33.1%; in [12], 30%. In addition, the growth was -0.169% (active) in [13]; -65.2% (active) in assay [14]; -7.5% (active) in assay [15]; -37.8% (active) in assay [16]; -22.6% (active) in assay [17]; 63.2% in [18]. Besides, in assay [19], the growth was 27.8%.

In the case of `COc1ccc(C(=O)N2c3ccccc3Sc3ccccc32)c(F)c1`, the growth is 27.3% in [1]; 5.07% (active) in assay [2]; -11.3% (active) in assay [3]; 35.8% in assay [4]; 33.6% in [5]; 29.8% in assay [6]. Besides, the growth was 15.7% in assay [7]; 22.6% in assay [8]; 40.3% in assay [9]; 58.9% in assay [10]; 44% in assay [11]; 60.8% in [12]. Moreover, the growth in assay [13] was 49.2%; in [14], 44.5%; in [15] it was 48.4%; in [16], 45.3%; in [17], 2.13% (active); in assay [18], 17%. Also, the growth in [19] is 27.1%.

As for `Cn1nccc1Nc1nccc(-c2ccn([C@H](CO)c3ccc(Cl)c(F)c3)c(=O)c2)n1`, the growth was 94.1% in assay [1]; 19.9% in [2]; 101% in assay [3]; 94.1% in assay [4]; 86.2% in [5]; 111% in assay [6]. In addition, the growth is 70.7% in assay [7]; 9.88% (active) in assay [8]; 58.5% in assay [9]; 16.9% in [10]; 93% in assay [11]; 107% in [12]. Further, the growth in assay [13] is 68%; in [14], 67.4%; in assay [15], 90.8%; in [16], 79.9%; in assay [17], 70.5%; in [18] it was 99.8%. In [19], the growth was 96%.

`Cc1cc(Nc2cc(N3CCN(C)CC3)nc(/C=C/c3ccccc3)n2)n[nH]1`: the growth in assay [1] was 13.4%; in [2], -34.3% (active); in assay [3] it was -97.1% (active); in assay [4], 14%; in [5] it was -29.9% (active); in [6], 16.5%. Also, the growth in [7] is -88.7% (active); in [8], -69.9% (active); in [9], -92.6% (active); in assay [10] it was -65.4% (active); in assay [11] it was 36.1%; in assay [12], 11.7%. The growth in [13] was -53.8% (active); in assay [14] it was -0.298% (active); in assay [15], 0.23% (active); in assay [16], -45.3% (active); in [17], -86.7% (active); in assay [18], 13.8%. Also, in assay [19], the growth is -5.35% (active).

As for `CC/C=C\C[C@H]1C/C=C2/C(=O)C=C[C@@H]2C/C=C\CCCC(=O)O1`, the growth in assay [1] was -33.8% (active); in assay [2] it was -29.2% (active); in [3], 47%; in assay [4] it was 12.6%; in assay [5] it was -80.9% (active); in [6], -42.6% (active). In addition, the growth in assay [7] is -88.4% (active); in [8], -57.6% (active); in assay [9] it was -76.1% (active); in [10] it was -28.6% (active); in assay [11], 11.8%; in assay [12], -27.8% (active). In addition, the growth in assay [13] is -90.3% (active); in assay [14], -38.3% (active); in assay [15] it was -89.3% (active); in [16], -35.8% (active); in assay [17] it was -50.6% (active); in assay [18] it was -14.5% (active). The growth in [19] was -4.8% (active).

On to `Cc1cc2c(F)c(Oc3ncnn4cc(OC[C@@H](C)OC(=O)[C@H](C)N)c(C)c34)ccc2[nH]1`, for which the growth in assay [1] is 38.6%; in [2], 6.32% (active); in [3], 55.6%; in [4] it was 51.8%; in assay [5] it was 44.8%; in assay [6] it was 54.5%. The growth in [7] is 42.6%; in assay [8], 2.73% (active); in [9] it was 26.5%; in [10], 10.5%; in assay [11], 61.2%; in assay [12], 55.6%. Further, the growth is 36.3% in assay [13]; 35.6% in assay [14]; 46.8% in [15]; 48.8% in [16]; 21.7% in [17]; 45.4% in assay [18]. Also, the growth in [19] is 48.3%.

The record behind these values is PubChem BioAssay (NCI).
